Test results from PubChem BioAssay.
A number with no mark means an inactive call. No rule for the calls is given here.

Tested on: Aerobactin synthetase IucA (Klebsiella pneumoniae, hypervirulent)
Experiment: biochemical IucA inhibition screen of LOPAC library by absorbance (AID 1346212);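 also: 100% = no compound wells and 0% = no enzyme wells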
Conditions: IucA enzyme assay, absorbance (OD) readout; hits give low values;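 tested at 8 µM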

| SMILES | remaining activity [%] |
| --- | --- |
| O=C(O)CCC(C(=O)O)N1C(=O)c2ccccc2C1=O (stereo not given) | 121 |
| COc1cc2c(cc1C(F)(F)F)N(C(=O)Nc1cc(F)cc(-c3cccnc3)c1)CC2 | 120 |
| OC[C@H]1NC[C@H](O)[C@@H](O)[C@@H]1O | 100 |
| COc1ccc(CCN(C)CCc2ccc(OC)c(OC)c2)cc1OC | 122 |
| NC(N)=Nc1nc(CSCC/C(N)=N/S(N)(=O)=O)cs1 | 102 |
| CC(C)NC[C@H](O)COc1ccc(CC(N)=O)cc1 | 115 |
| O=C(c1ccc(Cl)cc1)N1CCN(c2ccc([N+](=O)[O-])c3ncccc23)CC1 | 120 |
| CCOC(=O)c1cnc2c(cnn2CC)c1NN=C(C)C | 124 |
| Cc1cccc(C)c1NC(=O)C(C)N (stereo not given) | 95.4 |
| CC(C)NCC(O)COc1ccc(COCCOC(C)C)cc1 (stereo not given) | 91.4 |
| C[C@]12CCC(=O)C=C1CC[C@@H]1[C@@H]2[C@@H](O)C[C@@]2(C)[C@H]1CC[C@]2(O)C(=O)COC(=O)CCC(=O)O | 92.9 |
| C=CCN1CCc2c(cc(O)c(O)c2Br)[C@@H](c2ccccc2)C1 | 116 |
| CC(C)(C)NCC(O)COc1nsnc1N1CCOCC1 (stereo not given) | 109 |
| N#C/C(=C\c1ccc(O)c(O)c1)C(=O)NCc1ccccc1 | 101 |
| c1ccc(-c2ccccn2)nc1 | 75.1 |
| N=S(=O)(O)Cc1noc2ccccc12 | 121 |
| N=C(N)SCCc1cnc[nH]1 | 122 |
| O=S(=O)(c1cccc2c(Cl)cccc12)N1CCCNCC1 | 110 |
| CN1Cc2sccc2C(c2ccc(O)c(O)c2)C1 (stereo not given) | 120 |
| CNc1cc(NS(=O)(=O)c2ccc(N)cc2)nc(NC)n1 | 104 |

| SMILES | remaining activity [%] |
| --- | --- |
| CCn1ccnc1CC1COc2ccccc2O1 (stereo not given) | 112 |
| CC(C)N(CCC(=O)c1ccc2ccccc2c1)Cc1ccccc1 | 112 |
| Nc1ncnc2n[nH]c(Nc3ccc(F)cc3)c12 | 101 |
| CN(C)C(=O)/N=N/C(=O)N(C)C | 93.2 |
| Nc1nc2ccc(OC(F)(F)F)cc2s1 | 98.9 |
| O=C(O)CN(CCOCCOCCN(CC(=O)O)CC(=O)O)CC(=O)O | 88.2 |
| CC(C)CN(C)c1nc(N)c(C(=O)N=C(N)N)nc1Cl | 114 |
| CC(=O)c1ccc(S(=O)(=O)NC(=O)NC2CCCCC2)cc1 | 127 |
| CCCOC(=O)c1c(-c2ccccc2)nc(CC)c(C(=O)SCC)c1CCC | 106 |
| O=c1[nH]c2cc([N+](=O)[O-])c([N+](=O)[O-])cc2[nH]c1=O | 101 |
| C/C=C1\C(=O)C[C@H]2[C@@H]3CCC4=CC(=O)CC[C@]4(C)[C@H]3CC[C@]12C | 101 |
| O=C(Nc1cccc(C(=O)Nc2ccc(S(=O)(=O)O)c3cc(S(=O)(=O)O)cc(S(=O)(=O)O)c23)c1)Nc1cccc(C(=O)Nc2ccc(S(=O)(=O)O)c3cc(S(=O)(=O)O)cc(S(=O)(=O)O)c23)c1 | 88.6 |
| CN(C)c1cc2c(Nc3ccc4c(cnn4Cc4ccccc4)c3)ncnc2cn1 | 115 |
| COc1cccc(NC(=O)/C=C/c2ccc(Cl)cc2)c1 | 101 |
| CC(N)=NCc1cccc(CN)c1 | 103 |
| Cc1nc2c([nH]1)c(=O)n(C)c(=O)n2Cc1ccco1 | 99.1 |
| N[C@H](C(=O)O)[C@H](O)C(=O)O | 106 |
| O=C(O)Cc1ccc(O)c(O)c1 | 107 |
| Cc1nc2sccn2c(=O)c1CCN1CCC(=C(c2ccc(F)cc2)c2ccc(F)cc2)CC1 | 99.1 |
| Oc1ccc(-c2nc(-c3ccc(F)cc3)c(-c3ccncc3)[nH]2)cc1 | 119 |
